{"source": "PubChem BioAssay AID485317", "about": "(Broad Institute, 2010)", "note": "The campaign covered roughly 290,000 compounds. About 11,000 (3.8%) were called active. The entries come from a sample that favours actives as a whole. A number with no mark means an inactive call.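 Rule for the calls: active = mean replicate inhibition above about 79%, with every replicate also reaching it (limit read from the data); inconclusive = only one of the two criteria met; inactive = mean below limit and not every replicate reaching it.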"}
{"target": "FAD-linked sulfhydryl oxidase ALR (Homo sapiens) (UniProt P55789)", "sequence (P55789 whole entry, looked up)": "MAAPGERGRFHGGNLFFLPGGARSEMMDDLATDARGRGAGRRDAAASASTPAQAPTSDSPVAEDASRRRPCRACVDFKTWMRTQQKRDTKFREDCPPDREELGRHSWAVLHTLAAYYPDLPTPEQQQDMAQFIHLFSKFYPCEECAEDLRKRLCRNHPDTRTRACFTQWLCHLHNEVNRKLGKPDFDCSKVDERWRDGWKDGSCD", "experiment": "inhibitors of human ALR sulfhydryl oxidase, primary screen, biochemical, H2O2 detection, HRP-luminol luminescence, single point (AID 485317)", "conditions": "purified ALR, DTT oxidation, stronger effect = higher value, concentration not given here"}
{"compound": "CC1(C)CC(=O)C=C(c2cccc3c2Oc2ccccc2S3)C1", "inhibition": "-3.51%"}
{"compound": "CC(NS(=O)(=O)c1ccccc1)c1n[nH]c(=S)n1-c1ccccc1", "note": "(configuration not stated)", "inhibition": "86.4% (active)"}
{"compound": "O=C1C=C(c2cccc(Cl)c2O)C[C@@H](c2ccc(F)cc2)C1", "inhibition": "19.8%"}
{"compound": "O=C(Nc1ccc(C(=O)N2CCOCC2)cc1)Nc1cccc(C(F)(F)F)c1", "inhibition": "-2.29%"}
{"compound": "Cc1c(NC(=O)CSCc2ccccc2)cccc1C(=O)O", "inhibition": "-23.6%"}
{"compound": "N#Cc1cc([N+](=O)[O-])ccc1NC(=O)COC(=O)c1cnccn1", "inhibition": "-7.67%"}
{"compound": "CCOc1cc(/C=C2\\SC(N3CCCCC3)=NC2=O)ccc1O", "inhibition": "85.2% (active)"}
{"compound": "Cc1ccc(NC(=O)CSCC(=O)NC2CCCCC2)cc1", "inhibition": "-3.3%"}
{"compound": "COc1ccc(NC(=O)/C(Cl)=C(/Cl)S(=O)Cc2ccc(C)cc2)cn1", "note": "(configuration not stated)", "inhibition": "99.1% (active)"}
{"compound": "Cc1nc2ccccc2c(=O)n1NC(=O)c1ccccc1", "inhibition": "-10.2%"}
{"compound": "O=C(N/C(=C\\c1ccc(O)cc1)C(=O)N1CCCCC1)c1ccccc1", "inhibition": "99% (active)"}
{"compound": "Cc1ccccc1C(=O)NCC(c1ccco1)N1CCc2ccccc21", "note": "(configuration not stated)", "inhibition": "27%"}
{"compound": "CCn1c(SCc2ccccc2)nc2cc(OC)c(OC)cc2c1=O", "inhibition": "-2.54%"}
{"compound": "COc1ccc2sc(-c3ccc(S(C)(=O)=O)cc3)c(C#Cc3cncn3C)c2c1", "inhibition": "1.35%"}
{"compound": "CCCc1cc(-c2n[nH]c(=S)n2Cc2ccccc2)cs1", "inhibition": "49.7%"}
{"compound": "COc1ccc(/C=N/NC(=O)c2ccc(Cl)cc2)cc1COC(C)=O", "inhibition": "5.91%"}
{"compound": "O=C(COC(=O)/C=C/c1nc2ccccc2s1)Nc1ccccc1Oc1ccccc1", "inhibition": "28.6%"}
{"compound": "CCCc1cc(=O)[nH]c(SCC(=O)Nc2ccc(S(=O)(=O)N3CCCC3)cc2)n1", "inhibition": "-1.58%"}
{"compound": "S=c1[nH]nc(COc2ccccc2)n1-c1ccccc1", "inhibition": "31.7%"}
{"compound": "Cc1ccc(NC(=O)CCNC(=O)c2ccc([N+](=O)[O-])cc2)cc1S(=O)(=O)N1CCOCC1", "inhibition": "-6.28%"}
{"compound": "CC1CCCCC12NC(=O)N(CC(=O)OCc1c(F)cccc1Cl)C2=O", "note": "(configuration not stated)", "inhibition": "25.1%"}
{"compound": "CC1(C)C2CC[C@]3(C)C(CC=C4[C@@H]5C[C@@](C)(CO)CC[C@]5(C(=O)O)CC[C@]43C)[C@@]2(C)CC[C@@H]1O", "note": "(some centres not stated)", "inhibition": "-8.21%"}
{"compound": "Cc1cc(N2CCCC2)ccc1NC(=O)COc1ccc(Cl)cc1", "inhibition": "-0.012%"}
{"compound": "CCCCN1C(=O)C(=O)N(CC(=O)Nc2cccc(C(C)=O)c2)C1=O", "inhibition": "1.6%"}
{"compound": "COc1ccc(CCNC(=S)N2CCN(S(=O)(=O)c3ccc(Cl)cc3)CC2)cc1", "inhibition": "-0.053%"}
{"compound": "C#CCOc1ccc(/C=C2/C(=O)NN(c3ccccc3)C2=O)cc1OC", "inhibition": "66.4%"}
{"compound": "Cc1ccc(NC(=O)CSc2sc3c(O)cc(=O)[nH]c3c2C#N)cc1C", "inhibition": "98.4% (active)"}
